Results filed as inconclusive are left out. The source made the active and inactive calls. The call rests on the fitted dose curve; in most records, active means well fitted inhibition curve with a large enough effect; inconclusive means small, poorly fitted or top-dose-only effect; inactive means no such curve, though single readings can be large or run the other way.
Assay: BET inhibitor-based combinations targeting novel dependencies in MECOM-rearranged (r) AML: UCSD-AML1 cell line (AID 2202235); further: nearly all actives have a fitted effect of over 40% in size
Conditions: UCSD-AML1 AML cells viability, CellTiter-Glo, 48 h; series mostly up to 46 µM
Source text: Ecotropic viral insertion site 1 (EVI1) is located on chromosome 3q26.2 as part of the MECOM (MDS and EVI1 complex) locus. Under normal hematopoiesis, EVI1 is a regulator of hematopoietic stem cell maintenance and self-renewal and EVI1 levels decrease as the cells differentiate. In approximately 5-10% of de novo acute myeloid leukemia (AML) EVI1 is aberrantly expressed, including Chromosomal inv(3)(q21;q26.2) or t(3;3)(q21;q26.2) alterations (MECOM-r) that account for about 50% of AML with EVI1 overexpression 31. AMLs with high levels of EVI1 have a poor prognosis and an overall survival time averaging between 10-14 months. EVI1 overexpression confers resistance in leukemia cells, highlighting the need to develop new targeted therapies for EVI1 overexpressing AMLs. Here, we performed an unbiased chemical drug screening by evaluating the single agent activity of a collection of 2,480 oncology-focused, approved and investigational drugs (NCATS Mechanism Interrogation Plates, MIPE v5.0) against a panel of seven AML cell lines. These included four MECOM-r cell-lines (AML-191, AML-194, UCSD-AML1 and HNT-34) and three non-MECOM-r AMLs (MV4-11, OCI-AML3 and SET-2). Exploiting the mechanistic redundancy built in the library, we identified target-level sensitivities in MECOM-r AML cells and relative activity as compared to other AML subtypes.
A collection of 2480 mechanistically annotated dugs (MIPE v5.0) was used to screen four 3q26.2 rearranged AML cell lines and three non-3q26.2 rearranged AML cell lines. This library purposely exploits redundancy by including multiple inhibitors of key onco-targets, while simultaneously encompassing mechanistic diversity, targeting more than 800 distinct mechanisms of action. Briefly, cells were seeded in 5 uL of growth media using a Multidrop Combi dispenser into 1536 well white polystyrene tissue culture treated plates (Corning) at a density of 500cells/well. For each cell-line, for each of the 2480 drugs in MIPE v5.0 library, an 11-point dose curve was generated via a 1536 pin-tool. Plates were incubated for 48 hr at standard incubator conditions, covered by a stainless steel gasketed lid to prevent evaporation. Cell viability was determined by luminescence based, Cell Titer Glo assay (Promega). In detail, 3 uL of Cell Titer Glo were added to each well and plates were incubated at room temperature for 15 min with a stainless-steel lid in place. Luminescence readings were taken using a Viewlux (PerkinElmer) with a 2 s exposure time per plate. Compound dose-response curves were normalized to DMSO and empty well controls on each plate. Quantitative drug activity data from dose-response curves was determined utilizing area Under the Curve (AUC) and Z-transformed AUC (Z-AUC, a mean-centering transformation applied to each individual cell-line screened).
For `Cc1ccc(-n2[nH]c(C)c(N=Nc3cccc(-c4cccc(C(=O)O)c4)c3O)c2=O)cc1C`, the Potency was “inactive”. For `CCCCC(=O)OCC(=O)[C@]1(O)Cc2c(O)c3c(c(O)c2[C@@H](O[C@H]2C[C@H](NC(=O)C(F)(F)F)[C@H](O)[C@H](C)O2)C1)C(=O)c1c(OC)cccc1C3=O`, the Potency was 833 nM (active). For `N[C@@H]1CN(c2c(F)cc3c(=O)c(C(=O)O)cn([C@@H]4C[C@@H]4F)c3c2Cl)CC12CC2`, the Potency was “inactive”. In the case of `CC1(C)O[C@@H]2C[C@H]3[C@@H]4C[C@H](F)C5=CC(=O)C=C[C@]5(C)[C@H]4[C@@H](O)C[C@]3(C)[C@]2(C(=O)CO)O1`, the Potency is reported as “inactive”. With `C=CC(=O)Nc1cc2c(Nc3ccc(F)c(Cl)c3)ncnc2cc1C#CC(C)(C)N1CCN(C)CC1` the Potency was 4170 nM (active). With `CCS(=O)(=O)Nc1ccc2[nH]c(O)c(C(=Nc3ccc(CN4CCCCC4)cc3)c3ccccc3)c2c1` the Potency was 833 nM (active). For `Cc1nnn(C)c1-c1cnc2c3ccc(C(C)(C)O)cc3n([C@H](c3ccccc3)C3CCOCC3)c2c1`, the Potency was 26.3 nM (active). In the case of `N#Cc1cccnc1N1CCN(C(=O)c2cccc(Cc3n[nH]c(=O)c4ccccc34)c2)CC1`, the Potency is reported as 83.3 nM (active). For `OC1CCC(Oc2cccc3cnc(Nc4ccc5nc[nH]c5c4)nc23)CC1` (stereo not given), the Potency was 934 nM (active). For `C=C1C(=O)O[C@@H]2[C@H]3C(C)=CC[C@@]34O[C@@]4(C)CC[C@@H]12`, the Potency was 13200 nM (active). For `Cc1c[nH]c2nc(Nc3ccc(N4CCN(C)CC4)c(F)c3)nc(-c3cccc(CC#N)c3)c12`, the Potency was 742 nM (active). For `CC(C)(O)CC[C@@H](O)[C@](C)(O)[C@H]1CC[C@@]2(O)C3=CC(=O)[C@@H]4C[C@@H](O)[C@@H](O)C[C@]4(C)[C@H]3CC[C@]12C`, the Potency was “inactive”. With `Cc1ccc(C(=O)Nc2ccc(CN3CCN(C)CC3)c(C(F)(F)F)c2)cc1C#Cc1cnc2[nH]ncc2c1` the Potency was 105 nM (active). With `COC[C@@H](c1ccc(C(F)(F)F)cc1)N1CCN(C2(C)CCN(C(=O)c3c(C)ncnc3C)CC2)C[C@@H]1C` the Potency was “inactive”. For `O=C(CCCCCCNC(=O)c1cnc(N(c2ccccc2)c2ccccc2Cl)nc1)NO`, the Potency was 9340 nM (active). With `CC(/C=C/C(=O)NO)=C\[C@@H](C)C(=O)c1ccc(N(C)C)cc1` the Potency was 1050 nM (active). For `C[C@@H]1CC(=O)Nc2cccc(-c3ccc4c(c3)c(-c3cnn(C)c3)nn4C)c2N1`, the Potency was 2630 nM (active). For `NC[C@@](O)(c1ccc(Cl)cc1)c1ccc(-c2cn[nH]c2)cc1`, the Potency was 9340 nM (active). In the case of `COc1cc2c(cc1OC(C)C)[C@H](c1ccc(Cl)cc1)N(c1ccc(N(C)CC3CCC(N4CCN(C)C(=O)C4)CC3)cc1)C(=O)C2` (stereo not given in full), the Potency is reported as 4680 nM (active). With `Nc1nc(OC(c2ccc(-c3cccc(F)c3)cc2)C(F)(F)F)cc(-c2ccc(C[C@@H](N)C(=O)O)cc2)n1` (stereo not given in full) the Potency was “inactive”. In the case of `CCc1ccc(N(CC(C)C)S(=O)(=O)c2ccc(OCC3CCOCC3)c(CO)c2)cc1`, the Potency is reported as “inactive”. For `CONC(=O)Nc1ccc(-c2sc3c(c2CN(C)C)c(=O)n(-c2ccc(OC)nn2)c(=O)n3Cc2c(F)cccc2F)cc1`, the Potency was “inactive”. In the case of `CCCCc1ccc2nc(NC(=O)OC)[nH]c2c1`, the Potency is reported as 118 nM (active). In the case of `COCCOC(=O)N1CCN(S(=O)(=O)c2cc(F)c(Oc3ccc(Cl)cc3)c(F)c2)C(C(=O)NO)C1` (stereo not given), the Potency is reported as 10500 nM (active). With `COc1ccc2[nH]c(C(=O)N3CCC(CC(C)(C)O)CC3)cc2c1` the Potency was “inactive”. In the case of `CC(c1cc2ccccc2s1)N(O)C(N)=O` (stereo not given), the Potency is reported as “inactive”. In the case of `C/C=C(/C)C(=O)O[C@H]1C(C)=CC23C(=O)C(C=C(CO)[C@@H](O)[C@]12O)[C@H]1[C@@H](C[C@H]3C)C1(C)C` (stereo not given in full), the Potency is reported as 1.9 nM (active). In the case of `O=C(/C=C/c1cccnc1)NCCCCC1CCN(C(=O)c2ccccc2)CC1`, the Potency is reported as 8.3 nM (active). In the case of `Cc1[nH]c2ccccc2c1CCNCc1ccc(/C=C/C(=O)NO)cc1`, the Potency is reported as 93.4 nM (active). In the case of `CC(C)n1c(/C=C/[C@H](O)C[C@H](O)CC(=O)O)c(-c2ccc(F)cc2)c2ccccc21`, the Potency is reported as 11800 nM (active). In the case of `CC1(C)CCC2(CC1)N[C@@H](C(=O)N[C@@H]1CC[C@@H](C(N)=O)OC1)[C@H](c1ccnc(Cl)c1F)[C@]21C(=O)Nc2cc(Cl)ccc21`, the Potency is reported as 201 nM (active). In the case of `Clc1ccc(-c2nc3sccn3c2/C=N/OCc2ccc(Cl)c(Cl)c2)cc1`, the Potency is reported as “inactive”. With `COC(=O)C1=C(C)NC(c2ncc(F)cc2F)=N[C@@H]1c1ccc(F)cc1Cl` the Potency was “inactive”. For `CC1Oc2cc(cnc2N)-c2c(nn(C)c2C#N)CN(C)C(=O)c2ccc(F)cc21` (stereo not given), the Potency was 20900 nM (active). With `Cc1c(-c2cnccn2)ssc1=S` the Potency was “inactive”. For `NS(=O)(=O)c1ccc(Cc2c(-c3cccc(-c4ccccc4)c3)nn(-c3nc(C(=O)O)cs3)c2CC2CC2)cc1`, the Potency was “inactive”. In the case of `C=CC(=O)Nc1ccc(F)c(-c2ncnc3[nH]cc(C(=O)OCC)c23)c1`, the Potency is reported as “inactive”. For `CCC(=O)Nc1cccc(Oc2nc(Nc3ccc(N4CCN(C)CC4)cc3OC)ncc2Cl)c1`, the Potency was “inactive”. With `Nc1nc(OC(c2ccc(-c3cccc(F)c3)cc2)C(F)(F)F)cc(-c2ccc(C[C@H](N)C(=O)O)cc2)n1` (stereo not given in full) the Potency was “inactive”. In the case of `C[C@@H]1C[C@H](N)C[C@H](c2ccncc2NC(=O)c2ccc(F)c(-c3c(F)cccc3F)n2)C1`, the Potency is reported as 132 nM (active).

— PubChem BioAssay (NCATS)
Potency means the concentration at half of the fitted maximal effect.
